In PubChem BioAssay (NCATS):
Results filed as inconclusive are left out. Entries that show only a call come without a potency. Activity calls are given as the source filed them. Unless noted, the call rests on the fitted dose curve; in most records, active means well fitted curve in the direction sought with a large enough effect; inconclusive means small, poorly fitted or top-dose-only effect, or another doubt; inactive means no such curve, though single readings can be large; an effect the other way counts as inactive or inconclusive.

What was measured:
[1] = molecular target: Cytochrome P450 2C9 (Homo sapiens) (UniProt P11712); assay: Cytochrome P450 family 2 subfamily C member 9 (CYP2C9) small molecule antagonists: luciferase biochemical (cell-free) qHTS assay (AID 1645842; active means well fitted curve in the direction sought with a large enough effect in the repeat runs; an effect the other way counts as inactive or inconclusive; further: series mostly up to about 57 µM; nearly all actives have a fitted effect of over 55% in size)
Procedure, shortened: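 P450-Glo CYP2C9 system: proluciferin substrate with enzyme in mix containing 0.4% BSA, 10 min at room temperature, then NADPH regeneration solution added and incubated 1 h at 37C. Detection reagent stopped reaction; luminescence read after 20 min as RLU.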

[2] = Primary qHTS for inhibitors of nuclear receptor binding SET domain protein 2 (NSD2) in an RCH-ACV wild type WT cells (2C) (AID 1645877); further: nearly all actives have a fitted effect of over 70% in size; further: potency means the concentration at half of the fitted maximal effect
[3] = Primary qHTS for inhibitors of nuclear receptor binding SET domain protein 2 (NSD2) in an isogenic RCH-ACV NSD2 p.E1099K mutant (9B) (AID 1645876); further: nearly all actives have a fitted effect of over 70% in size
[4] = NCATS anti-infectives library activity on HEK293 viability as a counter-qHTS vs the C. elegans viability qHTS (AID 1745854);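 further: HEK293 cells exposed to compounds for 24 hr before the viability read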
Procedure, shortened: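 Counter-screen for cytotoxicity: HEK293, 24 hr, 37C, compounds up to 41.7 uM final (a dilution series, 1:5). Readout CellTiter-Glo luminescence, 10 min RT. Digitonin control, […] uM final.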

Sequence of Cytochrome P450 2C9 (Homo sapiens) (P11712 whole entry, looked up): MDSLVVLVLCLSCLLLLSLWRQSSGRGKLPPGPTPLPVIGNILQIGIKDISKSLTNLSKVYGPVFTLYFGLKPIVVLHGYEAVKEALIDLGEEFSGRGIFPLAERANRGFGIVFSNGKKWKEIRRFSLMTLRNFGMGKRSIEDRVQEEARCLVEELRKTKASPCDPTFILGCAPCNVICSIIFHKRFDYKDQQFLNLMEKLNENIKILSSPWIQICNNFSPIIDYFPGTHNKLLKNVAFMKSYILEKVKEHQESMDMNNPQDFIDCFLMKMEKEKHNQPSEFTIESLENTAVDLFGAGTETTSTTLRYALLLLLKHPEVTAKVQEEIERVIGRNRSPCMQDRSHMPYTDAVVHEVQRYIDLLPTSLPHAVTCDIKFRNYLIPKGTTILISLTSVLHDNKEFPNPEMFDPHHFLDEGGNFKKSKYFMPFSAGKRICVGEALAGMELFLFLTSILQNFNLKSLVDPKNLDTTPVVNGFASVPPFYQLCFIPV

Structure (SMILES): CC(=O)OCC(=O)[C@@]1(O)CC[C@H]2[C@@H]3CCC4=CC(=O)C=C[C@]4(C)[C@@]3(F)[C@@H](O)C[C@@]21C
- Potency [1]: inactive
- Potency [2]: 21.1 nM (active)

Structure (SMILES): O=C(O)/C=C/c1ccc(Cn2ccnc2)cc1
- Potency [3]: inactive
- Potency [2]: inactive

Structure (SMILES): CC(C)NC[C@@H](O)COc1ccc(CC(N)=O)cc1
- Potency [3]: inactive
- Potency [2]: inactive

Structure (SMILES): CN(C/C=C/C#CC(C)(C)C)Cc1cccc2ccccc12
- Potency [3]: inactive
- Potency [2]: inactive

Structure (SMILES): CCCCC1(COC(=O)CCC(=O)O)C(=O)N(c2ccccc2)N(c2ccccc2)C1=O
- Potency [3]: inactive
- Potency [2]: inactive

Structure (SMILES): CCCCOC(=O)c1ccc(N)cc1
- Potency [2]: inactive

Structure (SMILES): Cc1ccsc1/C=C/C1=NCCCN1C
- Potency [3]: inactive
- Potency [2]: inactive

Structure (SMILES): CC(=O)OC[C@H]1O[C@@](COC(C)=O)(O[C@H]2O[C@H](COC(C)=O)[C@@H](OC(C)=O)[C@H](OC(C)=O)[C@H]2OC(C)=O)[C@@H](OC(C)=O)[C@@H]1OC(C)=O
- Potency [3]: inactive
- Potency [2]: inactive

Structure (SMILES): CCCCCCCC(=O)OCC(O)CO (stereo not given)
- Potency [3]: inactive
- Potency [2]: inactive

Structure (SMILES): CCN(CC)S(=O)(=O)c1ccc(C(=O)O)cc1
- Potency [3]: inactive
- Potency [2]: inactive

Structure (SMILES): C1CCN2C[C@@H]3C[C@@H](CN4CCCC[C@@H]34)[C@H]2C1
- Potency [3]: inactive
- Potency [2]: inactive

Structure (SMILES): CC(C)=CCC[C@@](C)(O)[C@H]1CC=C(C)CC1
- Potency [3]: inactive

Structure (SMILES): Cc1ccc2c(c1)c1c3n2CCNC3CCC1 (stereo not given)
- Potency [3]: inactive

Structure (SMILES): Cc1c(N(C)C)c(=O)n(-c2ccccc2)n1C
- Potency [3]: inactive
- Potency [2]: inactive

Structure (SMILES): CN1C(C)(C)CCCC1(C)C
- Potency [3]: inactive
- Potency [2]: inactive

Structure (SMILES): Cc1ccc(S(=O)(=O)NC(=O)NC2CCCCC2)cc1
- Potency [3]: inactive
- Potency [2]: inactive

Structure (SMILES): C=CCOc1ccccc1OCC(O)CNC(C)C (stereo not given)
- Potency [1]: inactive
- outcome [4]: inactive

Structure (SMILES): COc1ccccc1OCC(O)CO (stereo not given)
- Potency [3]: inactive
- Potency [2]: inactive

Structure (SMILES): O=C1c2cccc(O)c2C(=O)c2c(O)cccc21
- Potency [1]: inactive
- Potency [3]: inactive
- Potency [2]: inactive
- outcome [4]: inactive

Structure (SMILES): CC(=O)N[C@H]1[C@H]([C@H](O)[C@H](O)CO)OC(C(=O)O)=C[C@@H]1N=C(N)N
- Potency [1]: inactive
- Potency [3]: inactive
- Potency [2]: inactive
- outcome [4]: inactive

Structure (SMILES): NCc1ccc(S(N)(=O)=O)cc1
- outcome [4]: inactive

Structure (SMILES): Cc1cccc(Nc2ccccc2C(=O)O)c1C
- Potency [3]: inactive
- Potency [2]: inactive

Structure (SMILES): CC(=O)N[C@@H](CC(C)C)C(=O)O
- Potency [3]: inactive
- Potency [2]: inactive

Structure (SMILES): CCCNC(C)(C)COC(=O)c1ccccc1
- Potency [3]: inactive
- Potency [2]: inactive

Structure (SMILES): OCc1ccc(Cl)cc1Cl
- Potency [1]: inactive
- Potency [3]: inactive
- Potency [2]: inactive
- outcome [4]: inactive

Structure (SMILES): CCN(CC)CCOC(=O)C(c1ccccc1)c1ccccc1
- Potency [3]: inactive
- Potency [2]: inactive

Structure (SMILES): CCC(C)(CN(C)C)OC(=O)c1ccccc1 (stereo not given)
- Potency [3]: inactive
